This passage reports inhibition results from PubChem BioAssay AID1566 (Sanford-Burnham Center for Chemical Genomics, 2009).

Screen size: about 290,000 compounds; about 1,800 (0.62%) were called active. For the sample, actives were picked, then their nearest neighbours and some compounds at random. Values without a mark were called inactive. Cut-off read from the data, not from the text of the source: active = inhibition above about 50%; inactive = the rest.

This test in a line: inhibition of NOD2-driven NF-kB reporter – cell-based, luminescence, uHTS, HEK293 (AID 1566). The note with it: HEK293 NOD2/NF-kB luciferase reporter, at 4 µM, active compounds read high. A general note: In a reporter assay the amount or activity of a reporter protein is the signal.
One may read the inhibition as the drop in the measured response relative to a control, in per cent. Take `COc1ccccc1N1CCN(C(=O)c2sc3nc(C)nc(N4CCN(c5ccccn5)CC4)c3c2C)CC1`: the inhibition was 16%.
Under `O=C(c1ccccc1)N1CCN(CC(O)COc2cccc3ccccc23)CC1` (configuration not stated) stands -10%; under `CC1CCCC(NCC(O)COC(c2ccc(F)cc2)c2ccc(F)cc2)C1C` (configuration not stated), 0.7%; under `COC(=O)c1sc(S(=O)(=O)N2CCC(C(=O)O)CC2)c(C(=O)OC)c1C`, -0.8%.
For `COc1ccc(NC(=O)c2cc([N+](=O)[O-])ccc2O)cc1` the value was 70.6% (active); for `Cc1ccc(NC(=O)c2cc(C)n(-c3cccc(C)c3)c2C)cc1`, -26.4%; for `COc1cc2c(cc1OC)C(COc1ccc(F)cc1)N(C(C)=O)CC2` (configuration not stated), 2.4%.
For `O=C(NC1CCCc2c1cnn2-c1ccccc1F)c1ccccn1` (configuration not stated) the value was -49.8%; for `CC(C)c1ccc(C(C)NCCS(=O)(=O)c2ccc(Br)cc2)cc1` (configuration not stated), -12.3%.
As to `N#CC(c1nc2ccccc2nc1N1CCCCC1)S(=O)(=O)c1ccc(Cl)cc1` (configuration not stated), the inhibition was 55.3% (active).
Under `Cc1ccc(C(=O)C[n+]2ccc3ccccc3c2)cc1` stands 9%; under `COc1ccc(CCNC(=O)Nc2cccc([N+](=O)[O-])c2)cc1OC`, 4.7%.
For `Cc1cc(C(C)(C)C)cc(C)c1C[n+]1ccc2ccccc2c1` the value was 52.3% (active); for `C/C(=N/NC(=O)Cc1c(C)[nH][nH]c1=O)c1ccc(O)cc1`, -3%; for `CCOCC(=O)Nc1ccccc1C(=O)O`, 5.3%.
As to `Cc1ccc(NC(=O)CSc2ncnc3ccccc23)cc1S(=O)(=O)N1CCCCCC1`, the inhibition is 40.3%.
As to `CC(=O)Nc1ccc(S(=O)(=O)Nc2nc3ccccc3nc2N2CCCC2)cc1`, the inhibition was -6%.
For `COC(=O)c1ccc2nc(NC(=O)CSCC(=O)OCC(=O)c3ccccc3)sc2c1` the value was -10.5%; for `Oc1ccc(Br)cc1CNc1nccs1`, -5.1%.
Under `COc1ccc(Nc2cc(Nc3ccc(OC)cc3)ncn2)cc1` stands -19.7%; under `CCOc1cccc(-c2nnc3sc(C4CCCCC4)nn23)c1`, 20.8%.
On to `COc1ccc(N2C(=O)c3ccccc3NC23CCC(C)CC3)cc1` (configuration not stated), for which the inhibition is -58.1%.
For the molecule `COc1ccc(Nc2nc3ccccc3nc2NS(=O)(=O)c2cccs2)cc1`, the inhibition was 37.8%.
As for `CC(=O)Nc1ccc(SC(C)C(=O)NC2CCCC2)cc1` (configuration not stated), the inhibition was -6.7%.
Under `COC(C[C@H]1O[C@H]1[C@H](O)[C@H](C)OCc1ccccc1)OC` stands 9.8%; under `Cc1c(Br)c([N+](=O)[O-])nn1CC(=O)Nc1ccc2nc3n(c(=O)c2c1)CCCC3`, 17.3%.
For `Cc1ccccc1N/N=C/c1sc(=O)n(Cc2cccc(C(=O)O)c2)c1Cl` the value was 51.6% (active).
For `Cc1cccc(-n2ncc3c(NC4CCCCC4)ncnc32)c1` the value was 7.4%; for `CN(C)N1C(N)=C(C#N)C(c2ccc(F)cc2)C2=C1CC(C)(C)CC2=O` (configuration not stated), -11.2%.
As to `CC[N+](CC)(CCO)CCCN1C(=O)C2CC=C(Cl)CC2C1=O` (configuration not stated), the inhibition is 1.4%.
For `CCN(CC)c1ccc(/C=N/N2CCN(Cc3ccccc3Cl)CC2)cc1` the value was 4.7%.
Under `Cc1ncc(CO)c(/C=N/N=C/c2ccccc2O)c1O` stands -28%; under `CC(C)Cc1ccc(C(C)C(=O)Nc2ccccc2O)cc1` (configuration not stated), 22.9%.
For `Nc1ccc2c(c1)N=[N+]([O-])c1cc(N)ccc1C2` the value was 4.2%; for `COc1ccc(/C(N)=N/OC(=O)Cc2ccccc2[N+](=O)[O-])cc1`, -2.6%.
With `COc1ccc(-n2c(-c3ccc(C)cc3)n[nH]c2=S)cc1`, the inhibition is -6.4%.
For `O=C(c1cc2ccccc2oc1=O)N1CCCCCCC1` the value was 9.4%; for `Cc1ccccc1Nc1ccc2nonc2c1[N+](=O)[O-]`, 17.9%.
On to `O=S(=O)(Nc1cccc(S(=O)(=O)N2CCCCCC2)c1)c1ccccc1`, for which the inhibition was 16.1%.
For `Cc1ccccc1-n1nnnc1SC1CCOC1=O` (configuration not stated) the value was 5.6%; for `Cc1ccccc1NC(=O)N1CCCC(c2nc(-c3ccc(F)cc3)no2)C1` (configuration not stated), 7.4%.
Regarding `Cc1cc(=O)n2nc(N3CCC(C(=O)N4CCN(c5ccccc5)CC4)CC3)sc2n1`, the inhibition is -8.2%.
Under `C=CCc1cccc(/C=N/NC(=O)CNc2ccccc2)c1O` stands 17.2%.
For `Cc1ccc(-c2cc3c(N=O)c4ccccc4c-3n[nH]2)cc1` the value was 70.7% (active).
Under `Cc1ccc(-n2nc(C)c3c(=O)[nH]c(C(F)(F)F)nc32)cc1` stands 32.3%.
In the case of `CC(=O)Nc1cc2ccccc2oc1=O`, the inhibition is 9%.
For `CC(=O)c1c(O)ccc2c(-c3ccccc3)cc(=O)oc12` the value was 13%; for `CC(c1cccnc1)N(C(=O)Nc1ccccc1)C1CCCCC1` (configuration not stated), -11.5%; for `O=C(c1cnccn1)N1CCc2c([nH]c3ccccc23)C1c1cccc(Cl)c1` (configuration not stated), -198%.
Under `CCN(CC)CCNC(=O)c1cc(S(=O)(=O)N2CCc3ccccc32)cn1C` stands 27.1%; under `CCCCn1c(N)c(N(CC(C)C)C(=O)c2cccc(S(=O)(=O)N3CCCCCC3)c2)c(=O)[nH]c1=O`, 0.1%; under `Clc1ccc(C2[C@H]3CN(Cc4ccc(-c5ccccc5)cc4)[C@H](c4ccccc4)C34CC2(c2ccccc2)C4)cn1` (some centres not stated), 6.2%.
Under `Cc1ccc(C(=O)NC(=S)NNS(=O)(=O)c2ccc(C)cc2)cc1` stands 7.8%.
For `O=C1CCN(Cc2ccc([N+](=O)[O-])cc2)CCN1[C@H](CO)c1ccccc1`, the inhibition is 8.7%.
`Cc1cc(C(=O)CSc2nncn2C)c(C)n1-c1ccccc1`: the inhibition is -52.4%.
For `O=C(O)c1cccc(NC(=O)c2cccc(S(=O)(=O)N3CCc4ccccc43)c2)c1` the value was -26.3%; for `CC1CCN(S(=O)(=O)c2ccc(S(=O)(=O)N3CCCC3)cc2)CC1`, -1.3%.
On to `COCCCNC(=O)C1CC(=O)OC1c1ccc(OC)c(OC)c1` (configuration not stated), for which the inhibition is -13%.
`COc1ccc(/C=C2\CC/C(=C\c3ccc(OC)cc3OC)C2=O)c(OC)c1`: the inhibition is -4.6%.
For `CC1Cc2ccccc2N1c1ncnc2nc[nH]c12` (configuration not stated), the inhibition is 1.3%.
For `CN=c1scc(-c2ccccc2F)n1/N=C/c1ccc[nH]1` the value was 90.4% (active); for `Cc1cc(C)c2nc(Cl)c(CN(Cc3ccco3)C(=O)Nc3ccccc3C)cc2c1`, -17.6%.
For `CCN(CC)C(=O)C1CCCN(Cc2ccccc2)C1` (configuration not stated) the value was -6.7%.
Under `COCCn1c(C)cc(C2=NNC(=Nc3ccccc3)SC2)c1C` stands -146%; under `COc1cc(COc2ccc(-c3nnco3)cc2)ccc1OC(F)F`, 6.2%.
Turning to `O=C(Nc1c(-c2ccccc2)nc2ccccn12)c1ccccc1`, the inhibition is 3.9%.
Consider `c1cc[n+](CCC[n+]2ccccc2)cc1`, for which the inhibition is 11.7%.
